Consider 25 molecules from PubChem BioAssay (NCATS).

Results filed as inconclusive are left out. Calls of active or inactive are those of the source. The call rests on the fitted dose curve; in most records, active means well fitted cell-killing curve with a large enough effect; inconclusive means small, poorly fitted or top-dose-only effect, or effect the other way; inactive means no such curve, though single readings can be large or run the other way.

A short description of experiment [1]: Quantitative High-Throughput drug screen in 47 multiple myeloma cell lines against the NCATS MIPE library collection: U266_ATCC cell viability assay (AID 1919864). Further: nearly all actives have a fitted effect of over 35% in size. The method, boiled down:
(§1)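 Cells were exposed to library compounds for 48 hours, after which ATP was measured by CellTiter-Glo. Signal was taken as median relative luminescence units.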

The nature of experiment [2]: Quantitative High-Throughput drug screen in 47 multiple myeloma cell lines against the NCATS MIPE library collection: XG6_PLB cell viability assay (AID 1919865). Further: nearly all actives have a fitted effect of over 40% in size. In a few lines:
as §1

Experiment [3] in a line: Quantitative High-Throughput drug screen in 47 multiple myeloma cell lines against the NCATS MIPE library collection: PE2_PLB cell viability assay (AID 1919869). Further: nearly all actives have a fitted effect of over 35% in size. The method, boiled down: as §1
A short description of experiment [4]: Quantitative High-Throughput drug screen in 47 multiple myeloma cell lines against the NCATS MIPE library collection: OPM2_DSMZ cell viability assay (AID 1919872). Further: nearly all actives have a fitted effect of over 30% in size. In a few lines: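 Viability readout: CellTiter-Glo luminescence following 5 min room-temperature incubation with reagent. Prior exposure: 48 h, 37C, humidified 5% CO2, 500 cells per well.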
Experiment [5] can be described thus: Quantitative High-Throughput drug screen in 47 multiple myeloma cell lines against the NCATS MIPE library collection: XG1_PLB cell viability assay (AID 1919866). Further: nearly all actives have a fitted effect of over 35% in size. The method, boiled down:
as §1

A short description of experiment [6]: Quantitative High-Throughput drug screen in 47 multiple myeloma cell lines against the NCATS MIPE library collection: PCM6_Riken cell viability assay (AID 1919870). Further: nearly all actives have a fitted effect of over 30% in size. The method, boiled down:
as §1

The nature of experiment [7]: Quantitative High-Throughput drug screen in 47 multiple myeloma cell lines against the NCATS MIPE library collection: RPMI8226_ATCC cell viability assay (AID 1919871). Further: nearly all actives have a fitted effect of over 30% in size. In a few lines: as §1
A short description of experiment [8]: Quantitative High-Throughput drug screen in 47 multiple myeloma cell lines against the NCATS MIPE library collection: VP6_DJ cell viability assay (AID 1919867). Further: nearly all actives have a fitted effect of over 40% in size. The method, boiled down: as §1
A short description of experiment [9]: Quantitative High-Throughput drug screen in 47 multiple myeloma cell lines against the NCATS MIPE library collection: UTMC2_PLB cell viability assay (AID 1919868). Further: nearly all actives have a fitted effect of over 55% in size. The method, boiled down: as §1
Potency means the concentration at half of the fitted maximal effect.

As for `Nc1ccn([C@H]2CC[C@@H](CO)O2)c(=O)n1`, the Potency entry in [1], in [3] and in experiment [4] was “inactive” throughout. Besides, the Potency in experiment [2] was 10.5 µM (active).
Consider `Cc1cn([C@H]2C[C@H](N=[N+]=[N-])[C@@H](CO)O2)c(=O)[nH]c1=O`, for which the Potency in experiment [1] was 16.6 µM (active); in experiment [5], 16.6 µM (active); in experiment [3], 20.9 µM (active); in [6], 14.8 µM (active). For the same molecule, the Potency result in experiment [7] and in experiment [4] was “inactive” in each case.
Take `CCCCc1oc2ccccc2c1C(=O)c1cc(I)c(OCCN(CC)CC)c(I)c1`: the Potency in experiment [1] is 3.72 µM (active); in experiment [2], 13.2 µM (active); in experiment [5] it was 10.5 µM (active); in experiment [8], 14.8 µM (active); in experiment [6], 20.9 µM (active).
Regarding `O=C1N(c2ccccc2)c2ccccc2C1(Cc1ccncc1)Cc1ccncc1`, the Potency result in [1] and in experiment [4] was “inactive” each time. Also, the figures for the Potency in experiment [5], in experiment [8] and in [3] were 18.7 µM (active), 20.9 µM (active) and 20.9 µM (active), respectively.
`Cn1cnc2c1c(=O)[nH]c(=O)n2C`: the Potency is 23.5 µM (active) in [1]; 16.6 µM (active) in experiment [2]; 14.8 µM (active) in [5]; 14.8 µM (active) in experiment [9]; 9.35 µM (active) in [3]; 16.6 µM (active) in experiment [6]. In [4], the Potency was 20.9 µM (active).
Turning to `CC(COc1ccccc1)N(CCCl)Cc1ccccc1` (stereo not given), the Potency entry in experiment [1], in experiment [7] and in [4] was “inactive” throughout.
On to `CCOC(=O)Nc1ccc(NCc2ccc(F)cc2)nc1N`, for which the Potency entry in experiment [1], in experiment [5], in experiment [9], in experiment [7] and in experiment [4] was “inactive” throughout. The Potency in experiment [2] was 14.8 µM (active).
As to `COc1ccccc1N1CCN(CC(O)COc2cccc3ccccc23)CC1` (stereo not given), the Potency result in [1], in experiment [5], in [8] and in [3] was “inactive” in each case.
Turning to `CCc1cccc2c3c([nH]c12)C(CC)(CC(=O)O)OCC3` (stereo not given), the Potency entry in experiment [1], in [2], in experiment [5], in experiment [9], in experiment [3] and in experiment [6] was “inactive” in each case. The Potency result in experiment [4] is “inactive”.
As to `CC(CCc1ccc(O)cc1)NCCc1ccc(O)c(O)c1` (stereo not given), the Potency is 23.5 µM (active) in [1]; 23.5 µM (active) in [5]; 16.6 µM (active) in [8]; 20.9 µM (active) in experiment [3]; 20.9 µM (active) in [6]; 18.7 µM (active) in experiment [7]. The Potency in experiment [4] was 18.7 µM (active).
For `O=C(c1ccc(F)cc1)C1CCN(CCn2c(=O)[nH]c3ccccc3c2=O)CC1`, the Potency in experiment [1] is 4.69 µM (active); in [7], 5.26 µM (active). The Potency result in experiment [2], in experiment [9], in [3] and in experiment [4] was “inactive” in each case.
Take `COc1ccc(C2CNC(=O)C2)cc1OC1CCCC1` (stereo not given): the Potency result in experiment [1], in [3], in [7] and in [4] was “inactive” in each case. The results for the Potency in experiment [2] and in experiment [8] were 20.9 µM (active) and 14.8 µM (active), respectively.
As to `Cc1cn([C@H]2C=C[C@@H](CO)O2)c(=O)[nH]c1=O`, the Potency result in [1], in experiment [5], in experiment [8], in [7] and in experiment [4] was “inactive” throughout. Also, the Potency in experiment [2] was 3.82 µM (active).
`NC(=O)OCC(COC(N)=O)c1ccccc1`: in experiment [1], the Potency was 10.5 µM (active). Moreover, the Potency result in experiment [2], in experiment [5], in experiment [3], in experiment [7] and in experiment [4] was “inactive” each time.
For `CCCNCC(O)COc1ccccc1C(=O)CCc1ccccc1` (stereo not given), the Potency entry in experiment [1], in experiment [2], in experiment [3], in [6] and in experiment [4] was “inactive” in each case.
Regarding `Clc1ccccc1C(c1ccccc1)(c1ccccc1)n1ccnc1`, the Potency entry in experiment [1] is “inactive”. Moreover, the Potency in [2] is 5.9 µM (active); in [8], 14.8 µM (active).
For the molecule `O=C(C1CCCCC1)N1CC(=O)N2CCc3ccccc3C2C1` (stereo not given), the Potency result in experiment [1], in experiment [8] and in [4] was “inactive” throughout. Further, the Potency was 20.9 µM (active) in experiment [2] and 16.6 µM (active) in [5].
Regarding `CCC1(C)CC(=O)NC1=O` (stereo not given), the Potency entry in experiment [1], in [2], in experiment [5], in experiment [3] and in experiment [6] was “inactive” each time.
As for `NCCc1cnc[nH]1`, the Potency entry in experiment [1], in experiment [5], in [9], in [3] and in experiment [6] was “inactive” in each case.
Regarding `NCCS(=O)(=O)O`, the Potency result in experiment [1], in experiment [2], in [5], in experiment [3], in experiment [6] and in [4] was “inactive” throughout.
For the molecule `CN1CCN(C2=Nc3cc(Cl)ccc3Nc3ccccc32)CC1`, the Potency entry in experiment [1], in [3] and in experiment [4] was “inactive” each time.
Consider `CC(C)C(=O)Nc1ccc([N+](=O)[O-])c(C(F)(F)F)c1`, for which the Potency was 4.69 µM (active) in experiment [1]; 1.05 µM (active) in experiment [2]; 1.87 µM (active) in [5]; 3.32 µM (active) in [8]; 3.32 µM (active) in [3]; 3.32 µM (active) in [6]. For the same molecule, the Potency result in experiment [4] was “inactive”.
As to `Clc1ccc(C(c2ccccc2Cl)C(Cl)Cl)cc1` (stereo not given), the Potency in experiment [1] was 20.9 µM (active); in experiment [8], 6.62 µM (active); in experiment [6], 18.7 µM (active). In addition, the Potency entry in experiment [3] was “inactive”.
For the molecule `CC1(CN2CCC(n3c(=O)[nH]c4ccccc43)CC2)OCc2ccccc2-n2cccc21` (stereo not given), the Potency in experiment [1] is 5.9 µM (active); in [2] it was 4.18 µM (active); in experiment [5] it was 4.18 µM (active); in experiment [3], 13.2 µM (active). In addition, in experiment [4], the Potency result was “inactive”.
`CCOC(=O)C(C)(C)Oc1ccc(Cl)cc1`: the Potency result in [1], in [3], in experiment [6] and in experiment [4] was “inactive” each time.
